Laboratory results taken from publication PMC4336329 (PLoS ONE, 2015).
Hit rate of the full screen: of about 310,000 compounds, about 14,000 (4.5%) showed an effect of 50% or more. Effects have a minus sign here. The sample as a whole holds a higher share of strong results than the screen did.

target: human ether-à-go-go-related gene (hERG) potassium channel (human, UniProt Q12809); assay: primary screen, population patch clamp on CHO cells stably expressing hERG; higher = less effect of the substance
Sequence (Q12809 whole entry, looked up): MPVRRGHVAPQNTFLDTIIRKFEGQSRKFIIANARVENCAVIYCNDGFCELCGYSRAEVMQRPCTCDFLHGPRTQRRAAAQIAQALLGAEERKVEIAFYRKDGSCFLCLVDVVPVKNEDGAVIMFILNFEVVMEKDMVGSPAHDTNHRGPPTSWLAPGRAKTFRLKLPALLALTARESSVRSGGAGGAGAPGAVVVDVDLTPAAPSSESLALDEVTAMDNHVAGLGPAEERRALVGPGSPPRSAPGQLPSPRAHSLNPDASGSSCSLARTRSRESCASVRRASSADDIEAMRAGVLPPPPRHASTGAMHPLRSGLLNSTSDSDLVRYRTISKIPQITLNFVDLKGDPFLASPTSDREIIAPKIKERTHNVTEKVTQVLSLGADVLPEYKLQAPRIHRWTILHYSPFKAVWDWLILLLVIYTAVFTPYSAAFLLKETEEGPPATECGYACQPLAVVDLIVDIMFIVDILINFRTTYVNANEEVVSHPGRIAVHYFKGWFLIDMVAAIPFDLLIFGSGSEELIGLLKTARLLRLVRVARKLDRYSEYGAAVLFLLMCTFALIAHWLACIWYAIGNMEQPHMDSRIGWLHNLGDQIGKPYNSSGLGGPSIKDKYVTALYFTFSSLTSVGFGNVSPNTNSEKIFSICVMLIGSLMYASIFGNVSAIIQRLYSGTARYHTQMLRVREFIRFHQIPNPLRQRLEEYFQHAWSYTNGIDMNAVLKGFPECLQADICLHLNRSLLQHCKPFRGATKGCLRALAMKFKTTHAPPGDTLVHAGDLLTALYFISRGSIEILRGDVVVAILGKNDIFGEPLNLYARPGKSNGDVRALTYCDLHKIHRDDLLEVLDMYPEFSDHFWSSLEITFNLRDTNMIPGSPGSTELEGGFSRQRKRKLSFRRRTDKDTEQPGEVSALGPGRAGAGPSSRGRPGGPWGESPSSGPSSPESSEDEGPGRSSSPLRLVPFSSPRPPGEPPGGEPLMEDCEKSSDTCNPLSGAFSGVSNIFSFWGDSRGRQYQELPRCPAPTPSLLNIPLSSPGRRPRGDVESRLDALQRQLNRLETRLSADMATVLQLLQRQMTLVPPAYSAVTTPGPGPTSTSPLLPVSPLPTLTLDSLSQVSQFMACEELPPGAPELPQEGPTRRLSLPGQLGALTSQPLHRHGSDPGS
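Also: peak tail current of the secondary pulse compared with the same well before compound.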

Row | Structure (SMILES) | hERG current change (%, negative = inhibition) at 10uM [%]
1 | O=C(N/N=C/c1cccs1)c1cncc(Br)c1 | -10.1
2 | Cc1cccc(CC2CC(=O)N(CCc3ccc4c(c3)OCO4)C2=O)c1 (stereo not drawn) | 34.2
3 | Nc1nc2ccccc2cc1S(=O)(=O)c1ccccc1 | 16
4 | Cc1nnc2ccc(-c3cccc(NS(=O)(=O)c4cc(F)ccc4F)c3)nn12 | -0.0273
5 | COC(=O)NC1(C(=O)O)CCCC1 | -0.802
6 | COC(=O)c1ccc(Nc2cc(C)nc3ccc(C)cc23)cc1.Cl | -55.6
7 | CN(NC(=O)COc1ccccc1)C1=NS(=O)(=O)c2ccccc21 | 26.1
8 | Cc1ccc2c(O)c(C)c(=O)[nH]c2n1 | 24.3
9 | O=C(c1ccc2c(c1)OCO2)C1CCCN(Cc2cccn2-c2cccnc2)C1 (stereo not drawn) | -58.3
10 | CCCCSc1nnc(C)c(=O)[nH]1 | 3.25
11 | CC1=C[C@@H](C)[C@@H](c2ccc(C(F)(F)F)cc2)OC1=O | 7.01
12 | O=C1c2ccccc2C(=O)N1CCSc1ncn[nH]1 | 19.7
13 | Cc1ccc(S(=O)(=O)N2CCOCC2)c2nsnc12 | -3.38
14 | CCC(C)n1c(=N)c(C#N)cc2c(=O)n3ccccc3nc21 (stereo not drawn) | -40.9
15 | CC(C)C(NS(=O)(=O)c1ccc2c(c1)OCCO2)C(=O)NCCc1ccccn1 (stereo not drawn) | 6.06
16 | CCOC(=O)N1CCN(C(=O)C2CCN(S(=O)(=O)c3ccc(Cl)cc3)CC2)CC1 | -48.7
17 | CCOC(=O)C1CCCN(C2=NC(=O)/C(=C/c3ccc(OC)cc3)S2)C1 (stereo not drawn) | -20.1
18 | O=C(c1ccc([N+](=O)[O-])cc1)N1CCN(C(=O)c2ccco2)CC1 | -47.4
19 | CNc1nc(Sc2ccc(C)cc2)cc(C(F)(F)F)n1 | 15.5
20 | CCc1ccc(S(=O)(=O)Nc2cccc(-c3ccc4nnc(C)n4n3)c2)s1 | -11.6
21 | O=C(N/N=C/c1ccc([N+](=O)[O-])o1)c1cc(-c2ccc(-c3ccccc3)cc2)nc2ccccc12 | 17.7
22 | COc1cc(OC)cc(-c2nnc(SCC(=O)N3c4ccccc4Sc4ccccc43)o2)c1 | 15.3

Row | Structure (SMILES) | hERG current change (%, negative = inhibition) at 10uM [%]
23 | CCOc1ccccc1NC(=O)c1ccc2c(=O)n3c(nc2c1)CCCCC3 | -58.6
24 | Cc1ccsc1C(=O)C1CCCN(Cc2cn(C)nc2C)C1 (stereo not drawn) | -40.9
25 | O=c1cc(CSc2ccc(Cl)cc2)nc(-c2ccncc2)[nH]1 | 1.72
26 | CCn1cc(C(=O)O)c(=O)c2cnc(N3CCN(C(=S)Nc4ccccc4)CC3)nc21 | 2.24
27 | CN1CCc2cc3c(cc2[C@H]1[C@@H]1OC(=O)c2c1ccc1c2OCO1)OCO3 | 7.02
28 | Cc1nc2ccccc2c(=O)n1-c1ccc(F)cc1F | 3.52
29 | COc1cccc(CNC(=O)CCC2CCCN(C(=O)c3ccc(F)c(Cl)c3)C2)c1 (stereo not drawn) | -16.6
30 | COc1cc(C(=O)N2CCN(C3CCCCC3)CC2)cc(OC)c1OC.O=C(O)C(=O)O | 2.07
31 | CCC(C)NCC(O)(c1ccc(Cl)cc1)c1ccc(Cl)cc1 (stereo not drawn) | -37.7
32 | CN(C)CCCN(C(=O)CCc1ccccc1)c1nc2ccc(Br)cc2s1.Cl | -3.24
33 | CCOCCCNC(=S)N1CCCN(c2nc3cc(C)c(C)cc3cc2C#N)CC1 | -36.4
34 | COc1ccc(CCC(=O)NCCOc2ccc(C)cc2)cc1 | 2.1
35 | CCOc1ccccc1CNCC1CCCO1.Cl (stereo not drawn) | 11.5
36 | Fc1cccc(CSc2ccc3nnc(-c4ccccn4)n3n2)c1 | -77.9
37 | COc1ccc(/C(N)=N/OC(=O)Cc2ccc(C)cc2)cc1 | 9.68
38 | COCCNC(=O)[C@@]1(Cc2ccccc2)C=C[C@@H](C)N1C(C)=O | 11.5
39 | CCCNC(=O)C1(CC2CC(c3ccccc3)=NO2)CCN(C(=O)OC(C)(C)C)CC1 (stereo not drawn) | -48.6
40 | Cn1c(=O)c2c(nc(N3CCOCC3)n2CCSc2ncccn2)n(C)c1=O | 0.639
41 | COc1cc(O)c(C(CCN2CCCC2)c2cc(OC)c(OC)c(OC)c2)c(OC)c1 (stereo not drawn) | -7.35
42 | Cc1ccc(OCCNCc2ccccc2)c(C)c1.O=C(O)C(=O)O | -6.1
43 | CC1CC(C)CN(C(=O)c2ccc3nc[nH]c3c2)C1 (stereo not drawn) | 4.05
44 | CC(=O)c1cc(C(=O)NC2CCCc3c2cnn3-c2cc(C)cc(C)c2)[nH]n1 (stereo not drawn) | -23

Row | Structure (SMILES) | hERG current change (%, negative = inhibition) at 10uM [%]
45 | O=C(NNC(=O)C1CC1)Nc1ccc(Cl)cc1 | 6.38
46 | COC(=O)c1ccc(OC)c(CSc2nnc(COc3ccccc3)o2)c1 | -17.7
47 | COc1cc(/C=N/NC(=O)CN2CCCCC2)ccc1OCc1ccc(Br)cc1 | -59
48 | CC(Oc1ccc2c(-c3ccccc3)cc(=O)oc2c1)C(=O)N[C@H](Cc1c[nH]c2ccccc12)C(=O)O (stereo partly drawn) | 7.48
49 | O=C(Cc1cccs1)N1CCN(c2nc(-c3ccc(Cl)cc3)cs2)CC1 | -8.73
50 | Oc1cccc(Nc2nc(N3CCOCC3)nc(N3CCOCC3)n2)c1 | 8.76
51 | CC(=O)c1c(C)[nH]c(C(=O)OCC(=O)Nc2cc(C(F)(F)F)ccc2N2CCOCC2)c1C | -56.1
52 | Oc1ccc(C[C@H]2CNCCN2CCc2cccc3ccccc23)cc1 | -17.7
53 | CCCN(Cc1nnc(-c2ccccc2Cl)o1)C(=O)c1cccc(S(=O)(=O)N2CCOCC2)c1 | -6.05
54 | Cc1ccc(-n2c(SCC(=O)Nc3nccs3)nc3c(c2=O)SCC3)cc1 | 0.0407
55 | COc1ccc(N(CC(=O)Nc2ccccc2C(=O)N2CCCC2)S(=O)(=O)c2ccccc2)cc1 | -51.8
56 | CNC(=O)c1ccccc1Nc1ccc(SC(F)F)cc1 | -1.62
57 | CCOC(=O)c1sc2nc(SCC#N)n(CCCN3CCCC3=O)c(=O)c2c1C | -62.9
58 | COc1cc2c(OC(C)=O)c3c(c(-c4ccc5c(c4)OCO5)c2cc1OC)C(=O)OC3 | 15.4
59 | COCCC(=O)N1CCC(n2nccc2NC(=O)CCc2ccccc2)CC1 | 14.2
60 | CCN(CC)CCn1c2c(c(SCC(=O)Nc3nccs3)nc1=O)CCCC2 | -59.5
61 | O=C(Nc1ccc2c(c1)CCC2)C1CCN(c2c3c(nc4ncnn24)CCC3)CC1 | -73.1
62 | CCc1ccc(NC(=O)Cn2nc(C)n3cccc3c2=O)cc1 | 15
63 | Cc1ccc(NC(=S)NCCc2c[nH]c3ccccc23)cc1 | -1.12
64 | Cc1cc(C(=O)NCC(=O)OCC(=O)NCC2CCCO2)ccc1[N+](=O)[O-] (stereo not drawn) | 15.3
65 | COc1ccccc1C1CC(c2ccc(NS(C)(=O)=O)cc2)=NN1S(=O)(=O)c1ccccc1 (stereo not drawn) | -69.6
66 | Cn1c(N)c(C(=O)COc2ccc(Cl)cc2Cl)c(=O)n(C)c1=O | 2.07

Row | Structure (SMILES) | hERG current change (%, negative = inhibition) at 10uM [%]
67 | COc1ccc(-c2csc(-c3ccccc3)n2)c(OC)c1 | 29.1
68 | Cc1nccn1CC(O)COc1ccc([N+](=O)[O-])cc1 (stereo not drawn) | -66.2
69 | COc1ccc2c(c1O)-c1c(OC)c(OC)cc3c1[C@H](C2)N(C)CC3 | -36.5
70 | CN1CCN(CCCNCc2cn(CCC#N)c3ccccc23)CC1.O=C(O)C(=O)O | 9.43
71 | CC(C)N(C(=O)COC(=O)c1ccc(O)cc1)C(C)C | -1.54
72 | O=c1oc2c(-c3cccc(F)c3)cc(O)cc2s1 | 8.45
73 | O=C(Cc1sc(-c2ccccc2Cl)nc1-c1ccccc1)Nc1ccccc1 | 11.3
74 | COc1ccc(CC(=O)NNc2ncnc3c2cnn3-c2ccc(C)cc2)cc1OC | 10.5
75 | COc1ccc(S(=O)(=O)N2CCC(C(=O)NCCN3CCOCC3)CC2)cc1 | 14.2
76 | CCOc1ccc(N2C(=O)CC(N3CCC(O)(c4ccc(Br)cc4)CC3)C2=O)cc1 (stereo not drawn) | -49.1
77 | Cc1c(Cl)cccc1NC(=S)N1CCN(Cc2ccccc2)CC1 | -3.12
78 | Cl.c1ccc2c(NCC3CCCO3)nc(N3CCCCC3)nc2c1 (stereo not drawn) | -72.9
79 | Cc1ccc(CN2CCN(CC(=O)N3CCc4ccccc4C3)C2=O)cc1 | -50.8
80 | Cn1cc(CN2CCC(N3CCNC(=O)CC3)CC2)c(-c2ccccc2F)n1 | 8.43
81 | CCN(CC)c1ccc(C(=O)NC(=S)Nc2cc(S(=O)(=O)N3CCOCC3)ccc2-n2cncn2)cc1 | -7.1
82 | COc1ccc(CCNC(=O)c2nnn(CC(=O)Nc3ccccc3C)c2N)cc1OC | 16.3
83 | COc1ccc(/C=N/NC(=O)c2ccc(OC)c(OC)c2)cc1COc1c(F)c(F)c(F)c(F)c1F | 5.91
84 | Cc1ccccc1CSc1nnc2ccc(-c3ccncc3)nn12 | -20.8
85 | COc1ccc(CCn2c(=N)c(C(=O)NCc3ccco3)cc3c(=O)n4cccc(C)c4nc32)cc1 | -75.6
86 | C=C1C(=O)O[C@@H]2C[C@@H](C)[C@@H]3C=CC(=O)[C@@]3(C)[C@@H](OC(=O)CC(=O)O[C@H]3[C@@H]4C(=C)C(=O)O[C@@H]4C[C@@H](C)[C@@H]4C=CC(=O)[C@]43C)[C@H]12 | -38.6
87 | Cl.Clc1ccc(CNC2CCCC2)cc1 | -13.1
